These results are taken from PubChem BioAssay (Tox21).

Results filed as inconclusive are left out. A call without a number means that no potency is given here. The source made the active and inactive calls. Calls follow the shape of the dose curve; as a rule, active = well fitted cell-killing curve with a large enough effect in the repeat runs; inconclusive = weak or mixed curves, or effect the other way; inactive = flat fitted curve, though single readings scatter.

Test [1] can be described thus: cAMP Responsive Elements (CRE) small molecule antagonists, cell-based qHTS assay: qHTS cell viability counter screen (AID 2060913). Also: nearly all actives have a fitted effect of over 40% in size. An outline of the steps:
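Steps: cells plated and held 18 hrs at 37 C/5% CO2; compounds and NKH477 (0.25 uM final) added; 3 hrs incubation; reporter substrate read; CellTiter-Glo added to measure cytotoxicity by luminescence.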
Background: qHTS replaces the single test concentration by a dilution series.

Test [2] is described as follows: cAMP Responsive Elements (CRE) small molecule agonists, cell-based qHTS assay: qHTS cell viability counter screen (AID 2060914). Also: nearly all actives have a fitted effect of over 50% in size. The essentials: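 Cytotoxicity was measured as ATP luminescence (CellTiter-Glo, 30 min at room temperature) in the same wells as the CRE-bla FRET read-out. HEK293T CRE-bla cells had 3 h compound exposure at 37C/5% CO2.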

Consider `CO/N=C(/C(=O)N[C@@H]1C(=O)N2C(C(=O)[O-])=C(C[n+]3ccn4ncccc43)CS[C@H]12)c1nsc(N)n1`, for which the Potency result in test [1] and in test [2] was “inactive” in each case.
With `[Cl][Au]([Cl])[Cl]`, the Potency result in test [1] and in test [2] was “inactive” throughout.
With `CCN(CC)C(C)CN1c2ccccc2Sc2ccccc21` (configuration not stated), the Potency entry in test [1] and in test [2] was “inactive” in each case.
Consider `Cc1ccccc1C(=O)Nc1ccc(C(=O)N2CCCC(O)c3cc(Cl)ccc32)c(C)c1` (configuration not stated), for which the Potency result in test [1] and in test [2] was “inactive” each time.
On to `CC12CCCC=C1C(=O)OC2=O` (configuration not stated), for which the Potency entry in test [1] and in test [2] was “inactive” each time.
In the case of `CCC1(C)C(=O)N(Cl)C(=O)N1Cl` (configuration not stated), the Potency entry in test [1] and in test [2] was “inactive” in each case.
In the case of `CCC(C)(C)c1cc(O)c(C(C)(C)CC)cc1O`, the Potency result in test [1] and in test [2] was “inactive” in each case.
`CC1=C(C)C(=O)C(CCCCC#CCCCC#CCO)=C(C)C1=O`: the Potency entry in test [1] and in test [2] was “inactive” each time.
In the case of `O=C(O)CC(C(=O)O)S(=O)(=O)O` (configuration not stated), the Potency result in test [1] and in test [2] was “inactive” each time.
Regarding `O=C1c2ccccc2Cc2ccccc21`, the Potency entry in test [1] and in test [2] was “inactive” in each case.
As to `Cc1ccccc1`, the Potency entry in test [1] and in test [2] was “inactive” throughout.
With `N#Cc1ccccc1C#N`, the Potency entry in test [1] and in test [2] was “inactive” throughout.
Take `CCCCC(CC)COC(=O)c1ccccc1` (configuration not stated): the Potency entry in test [1] and in test [2] was “inactive” in each case.
For the compound `CS(=O)(=O)c1ccc([C@@H](C[C@H]2CCC(=O)C2)C(=O)Nc2cnccn2)cc1Cl`, the Potency entry in test [1] and in test [2] was “inactive” each time.
As to `C=CCOC(=O)COCCC(C)C`, the Potency entry in test [1] and in test [2] was “inactive” each time.
Consider `CCCCCCCCCCCCOCC1CO1` (configuration not stated), for which the Potency result in test [1] and in test [2] was “inactive” in each case.
Take `O=C(O)CCCCCCCCCCCBr`: the Potency result in test [1] and in test [2] was “inactive” throughout.
For the compound `CC1=C(C(=O)O)N2C(=O)[C@@H](NC(=O)[C@H](N)c3ccccc3)[C@H]2SC1`, the Potency result in test [1] and in test [2] was “inactive” throughout.
Consider `O=C(OC(=O)c1ccccc1)c1ccccc1`, for which the Potency result in test [1] and in test [2] was “inactive” throughout.
With `CC1CCc2c(N3CCC(O)CC3)c(F)cc3c(=O)c(C(=O)O)cn1c23` (configuration not stated), the Potency result in test [1] and in test [2] was “inactive” in each case.
On to `CC[C@]1(O)C[C@H]2CN(CCc3c([nH]c4ccccc34)[C@@](C(=O)OC)(c3cc4c(cc3OC)N(C=O)[C@H]3[C@@](O)(C(=O)OC)[C@H](OC(C)=O)[C@]5(CC)C=CCN6CC[C@]43[C@@H]65)C2)C1`, for which the Potency entry in test [1] and in test [2] was “inactive” in each case.
For `CCCCCCc1ccc(N)cc1`, the Potency entry in test [1] and in test [2] was “inactive” in each case.
In the case of `N[C@@H]1CONC1=O`, the Potency entry in test [1] and in test [2] was “inactive” in each case.
Take `CC1CCCCC1`: the Potency result in test [1] and in test [2] was “inactive” throughout.
In the case of `CN(C)[C@@H]1C(=O)C(C(N)=O)=C(O)[C@@]2(O)C(=O)C3=C(O)c4c(O)ccc(Cl)c4[C@@H](O)[C@H]3C[C@@H]12`, the Potency entry in test [1] and in test [2] was “inactive” each time.
As to `CC1=C(C(=O)O)N2C(=O)[C@@H](NC(=O)[C@H](N)c3ccc(O)cc3)[C@H]2SC1`, the Potency entry in test [1] and in test [2] was “inactive” each time.
On to `CCN(CC)CCNC(=O)c1ccc(N)cc1`, for which the Potency entry in test [1] and in test [2] was “inactive” each time.
As for `CN(C)Cc1cc(C(C)(C)C)c(O)c(C(C)(C)C)c1`, the Potency result in test [1] and in test [2] was “inactive” in each case.
Turning to `O=C(O)c1ccc(C(=O)O)c(C(=O)O)c1`, the Potency result in test [1] and in test [2] was “inactive” in each case.
Consider `CCOc1ccc(NC(N)=O)cc1`, for which the Potency entry in test [1] and in test [2] was “inactive” each time.
Turning to `CCOC(=O)[C@H](CCc1ccccc1)N[C@H]1CCc2ccccc2N(CC(=O)O)C1=O`, the Potency result in test [1] and in test [2] was “inactive” in each case.
In the case of `c1ccc(B(c2ccccc2)c2ccccc2)cc1`, the Potency entry in test [1] and in test [2] was “inactive” each time.
Take `CCN(CC)C(=O)C1CN2CCc3cc(OC)c(OC)cc3C2CC1OC(C)=O` (configuration not stated): the Potency result in test [1] and in test [2] was “inactive” each time.
With `CC/C(=C(/CC)c1ccc(O)cc1)c1ccc(O)cc1`, the Potency entry in test [1] and in test [2] was “inactive” each time.
As to `CC(C)CC(=O)N[C@H](C(=O)N[C@H](C(=O)N[C@@H](CC(C)C)[C@@H](O)CC(=O)N[C@@H](C)C(=O)N[C@@H](CC(C)C)[C@@H](O)CC(=O)O)C(C)C)C(C)C`, the Potency entry in test [1] and in test [2] was “inactive” throughout.
For `CNC(=O)N(c1ccccc1)c1ccccc1`, the Potency result in test [1] and in test [2] was “inactive” each time.
On to `O=C(Nc1ccccc1)c1cc([N+](=O)[O-])ccc1Cl`, for which the Potency entry in test [1] and in test [2] was “inactive” each time.
`Cc1cccc(N(C)C(=S)Oc2ccc3ccccc3c2)c1`: the Potency result in test [1] and in test [2] was “inactive” throughout.
Regarding `CC(O)CC(C)O` (configuration not stated), the Potency entry in test [1] and in test [2] was “inactive” in each case.
Take `CCCCCCCCCCCCOC(C)=O`: the Potency result in test [1] and in test [2] was “inactive” throughout.
Take `CCC(=O)OC(=O)CC`: the Potency result in test [1] and in test [2] was “inactive” in each case.
In the case of `Cc1cc(-n2nc3ccc(Cl)cc3n2)c(O)c(C(C)(C)C)c1`, the Potency entry in test [1] and in test [2] was “inactive” each time.
`CCCCCC(=O)OCCc1ccccc1`: the Potency entry in test [1] and in test [2] was “inactive” throughout.
In the case of `O=C(O)P(=O)(O)O`, the Potency entry in test [1] and in test [2] was “inactive” each time.
As for `O=C1c2ccccc2C(=O)N1CO`, the Potency entry in test [1] and in test [2] was “inactive” in each case.
Regarding `CC(CCO)CC(C)(C)C` (configuration not stated), the Potency entry in test [1] and in test [2] was “inactive” in each case.
In the case of `CCCCCCCCCCCC(=O)OC[C@@H](O)[C@H]1OC[C@H](OCCO)[C@H]1OCCO`, the Potency entry in test [1] and in test [2] was “inactive” each time.
In the case of `CCNC(=S)NCC`, the Potency result in test [1] and in test [2] was “inactive” in each case.
In the case of `COc1cc(C)ccc1C(C)C`, the Potency entry in test [1] and in test [2] was “inactive” in each case.
As to `NCc1ccco1`, the Potency result in test [1] and in test [2] was “inactive” throughout.
On to `O[Si](c1ccccc1)(c1ccccc1)c1ccccc1`, for which the Potency result in test [1] and in test [2] was “inactive” each time.
Turning to `COc1ccc(C(=O)c2ccccc2O)c(O)c1`, the Potency entry in test [1] and in test [2] was “inactive” each time.
Consider `OC/C=C/c1ccccc1`, for which the Potency entry in test [1] and in test [2] was “inactive” each time.
Consider `COC(C)(C)OC`, for which the Potency result in test [1] and in test [2] was “inactive” in each case.
As to `CC(=O)Nc1ncc([N+](=O)[O-])s1`, the Potency result in test [1] and in test [2] was “inactive” throughout.
Consider `Cc1ccc(C(C)C)cc1O`, for which the Potency result in test [1] and in test [2] was “inactive” throughout.
`CCCNC(C)C(=O)Nc1ccccc1C` (configuration not stated): the Potency entry in test [1] and in test [2] was “inactive” throughout.
In the case of `COc1ccc2sc(C(=O)Nc3nnn[nH]3)c(OC(C)C)c2c1`, the Potency entry in test [1] and in test [2] was “inactive” each time.
Consider `CN1CCN(C(c2ccccc2)c2ccccc2)CC1`, for which the Potency result in test [1] and in test [2] was “inactive” each time.
Regarding `O=C(CCBr)N1CCN(C(=O)CCBr)CC1`, the Potency entry in test [1] and in test [2] was “inactive” in each case.
As for `Fc1ccccc1-c1ccccc1`, the Potency entry in test [1] and in test [2] was “inactive” throughout.
In the case of `CNCC[C@H](Oc1cccc2ccccc12)c1cccs1`, the Potency result in test [1] and in test [2] was “inactive” each time.
As to `O=c1[nH]c(=O)n([C@H]2O[C@H](CO)[C@@H](O)[C@@H]2O)cc1/C=C\Br`, the Potency entry in test [1] and in test [2] was “inactive” each time.
As for `CC(=O)OCC(=O)[C@@]12OC(C)(C)O[C@@H]1C[C@H]1[C@@H]3C[C@H](F)C4=CC(=O)C=C[C@]4(C)[C@@]3(F)[C@@H](O)C[C@@]12C`, the Potency entry in test [1] and in test [2] was “inactive” throughout.
Regarding `CC(C)CO`, the Potency result in test [1] and in test [2] was “inactive” each time.
Turning to `O=C(NN1CCCC1)NS(=O)(=O)c1ccc(Cl)cc1`, the Potency entry in test [1] and in test [2] was “inactive” throughout.
